Reference: PubChem BioAssay (NCI)
Compounds without any hit were thinned out: in the full panel of roughly 79,000, 15% have a hit. Calls of active or inactive are those of the source. Rule as the data show it: active = growth inhibition above about 70%; inactive = the rest.

Tests used:
[1] = NCI Yeast Anticancer Drug Screen. Data for the rad52 strain (AID 147);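 also: 0% = growth of vehicle-treated control cultures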; conditions: S. cerevisiae rad52 mutant growth inhibition, stronger effect = higher value
Summary of the method: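 Growth of repair-deficient yeast cells was compared between compound-treated and vehicle-treated cultures to give percent inhibition.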

[2] = NCI Yeast Anticancer Drug Screen. Data for the wt1 strain (AID 149);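 also: 0% = growth of vehicle-treated wt1 cultures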; conditions: S. cerevisiae wt1 strain (SPY 50644) growth inhibition, stronger effect = higher value
Summary of the method: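 Yeast wt1 strain exposed to compounds; growth inhibition measured relative to vehicle-treated controls.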

[3] = NCI Yeast Anticancer Drug Screen. Data for the rad50EPP+ strain (AID 151);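 also: 0% = growth of vehicle-treated control cultures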; conditions: S. cerevisiae rad50 mutant strain, stronger effect = higher value
Summary of the method: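 Measured: growth inhibition of rad50EPP+ yeast. Reference: vehicle-treated controls. Screen uses strains with defined genetic alterations in DNA damage repair or cell cycle control.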

[4] = NCI Yeast Anticancer Drug Screen. Data for the mgt1 strain (AID 153); conditions: S. cerevisiae mgt1 mutant growth inhibition, stronger effect = higher value
Summary of the method: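 Compounds were applied to mgt1 mutant yeast, and growth was then compared against vehicle-treated control cultures to give percent inhibition.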

[5] = NCI Yeast Anticancer Drug Screen. Data for the rad50 strain (AID 155);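 also: 0% = growth of vehicle-only cultures of the same strain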; conditions: S. cerevisiae rad50 strain growth inhibition, stronger effect = higher value
Summary of the method: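 Yeast carrying a defined DNA repair defect were exposed to test compounds, and growth was compared with vehicle-treated controls to give percent inhibition.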

[6] = NCI Yeast Anticancer Drug Screen. Data for the mec2-1 strain (AID 157); conditions: S. cerevisiae mec2-1 strain, stronger effect = higher value
Summary of the method: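 Compounds were applied to mec2-1 yeast cells. Their growth was then compared with that of vehicle-treated cultures to give growth inhibition.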

[7] = NCI Yeast Anticancer Drug Screen. Data for the rad14 strain (AID 159);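 also: 0% = growth of vehicle-treated control cultures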; conditions: S. cerevisiae rad14 strain growth inhibition, stronger effect = higher value
Summary of the method: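 Yeast cells carrying a defined DNA-repair defect were exposed to compounds, and growth inhibition was calculated relative to vehicle-treated control cultures.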

[8] = NCI Yeast Anticancer Drug Screen. Data for the sgs1 mgt1 strain (AID 161);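 also: 0% = growth of cultures given vehicle only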; conditions: S. cerevisiae sgs1 mgt1 strain, stronger effect = higher value
Summary of the method: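 This yeast growth screen uses a strain with defined DNA-repair lesions; compound-treated growth is compared with vehicle-treated growth.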

[9] = NCI Yeast Anticancer Drug Screen. Data for the CLN2oe strain (AID 163);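 also: 0% = growth of vehicle-only control cultures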; conditions: S. cerevisiae CLN2oe strain, stronger effect = higher value
Summary of the method: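 Cells of an engineered yeast line with disturbed cell-cycle regulation are treated with compound. Inhibition of growth is then calculated relative to the vehicle-treated reference.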

[10] = NCI Yeast Anticancer Drug Screen. Data for the cln2 rad14 strain (AID 165);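 also: 0% = growth equal to vehicle treated cultures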; conditions: S. cerevisiae cln2 rad14 strain, stronger effect = higher value
Summary of the method: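 Strain: cln2 rad14 yeast, altered in cell cycle control and DNA damage repair. Read-out: growth inhibition vs vehicle.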

[11] = NCI Yeast Anticancer Drug Screen. Data for the bub3 strain (AID 167); conditions: S. cerevisiae bub3 mutant strain, stronger effect = higher value
Summary of the method: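 Compounds were applied to a genetically altered yeast strain carrying a cell-cycle control defect. Growth inhibition was scored against vehicle-treated controls.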

[12] = NCI Yeast Anticancer Drug Screen. Data for the wt2 strain (AID 169);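 also: 0% = growth of vehicle-treated yeast cultures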; conditions: S. cerevisiae wt2 strain growth inhibition, stronger effect = higher value
Summary of the method: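 Growth of compound-treated yeast is measured and expressed as inhibition relative to vehicle-only controls.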

[13] = NCI Yeast Anticancer Drug Screen. Data for the mlh1 strain (AID 171);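 also: 0% = growth of vehicle-treated control cultures of the same strain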; conditions: S. cerevisiae mlh1 strain growth inhibition, stronger effect = higher value
Summary of the method: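 Test agents were incubated with yeast bearing a defined DNA damage repair or cell cycle control alteration; values are growth inhibition normalised to vehicle-treated cultures.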

[14] = NCI Yeast Anticancer Drug Screen. Data for the sgs1 strain (AID 173);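 also: 0% = growth of vehicle-only control cultures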; conditions: S. cerevisiae sgs1 mutant, stronger effect = higher value
Summary of the method: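 Strain with an altered DNA repair or cell cycle pathway exposed to compound. Growth then measured. Value = inhibition versus vehicle control.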

[15] = NCI Yeast Anticancer Drug Screen. Data for the mlh1 rad18 strain (AID 175); conditions: S. cerevisiae mlh1 rad18 strain growth inhibition, stronger effect = higher value
Summary of the method: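 A repair-deficient yeast strain is exposed to test compound, and growth is scored relative to vehicle-treated controls.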

[16] = NCI Yeast Anticancer Drug Screen. Data for the rad18 strain (AID 177); conditions: S. cerevisiae rad18 mutant growth inhibition, stronger effect = higher value
Summary of the method: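 DNA-repair-defective yeast; compound treatment; growth inhibition scored against vehicle.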

[17] = at 5.0 µM (retest, dose inferred, filed as 0.5)
[18] = at 50.0 µM (retest, dose inferred, filed as 5.0)

Measured: growth inhibition

COc1cc([N+](=O)[O-])c2ncccc2c1Br
active: [10]; at 50.0 µM 81.8% | [15]; [18] 77% | [16]; at 1.2 µM 91% | [16]; at 3.7 µM 93% | [16]; at 11.0 µM 93% | [16]; at 33.0 µM 93% | [16]; at 100.0 µM 91%
inactive: [1]; at 1.2 µM 41% | [1]; at 3.7 µM 41% | [1]; at 11.0 µM 47% | [1]; at 33.0 µM 44% | [1]; at 100.0 µM 42% | [2]; at 1.2 µM -1% | [2]; at 3.7 µM -7% | [2]; at 11.0 µM 5% | [2]; at 33.0 µM -2% | [2]; at 100.0 µM -3% | [3]; at 1.2 µM 11% | [3]; at 3.7 µM 16% | [3]; at 11.0 µM 29% | [3]; at 33.0 µM 36% | [3]; at 100.0 µM 24% | [4]; at 1.2 µM -2% | [4]; at 3.7 µM -6% | [4]; at 11.0 µM -1% | [4]; at 33.0 µM -4% | [4]; at 100.0 µM -4% | [5]; at 1.2 µM 15% | [5]; at 3.7 µM 12% | [5]; [17] 14% | [5]; at 11.0 µM 25% | [5]; at 33.0 µM 33% | [5]; [18] 32% | [5]; at 50.0 µM 32.9% | [5]; at 100.0 µM 20% | [6]; at 1.2 µM 2% | [6]; at 3.7 µM 2% | [6]; [17] 2% | [6]; at 11.0 µM 5% | [6]; at 33.0 µM -1% | [6]; [18] 16% | [6]; at 50.0 µM 9.05% | [6]; at 100.0 µM 2% | [7]; at 1.2 µM 35% | [7]; at 3.7 µM 51% | [7]; at 11.0 µM 67% | [7]; at 33.0 µM 49% | [7]; at 100.0 µM 55% | [8]; [17] 26% | [8]; [18] 41% | [8]; at 50.0 µM 25.1% | [9]; at 1.2 µM -11% | [9]; at 3.7 µM -7% | [9]; at 11.0 µM -11% | [9]; at 33.0 µM -11% | [9]; at 100.0 µM -11% | [10]; [17] 22% | [10]; [18] 57% | [11]; at 1.2 µM -15% | [11]; at 3.7 µM -14% | [11]; [17] -4% | [11]; at 11.0 µM -16% | [11]; at 33.0 µM -18% | [11]; [18] -3% | [11]; at 50.0 µM -3.7% | [11]; at 100.0 µM -18% | [12]; at 1.2 µM -12% | [12]; at 3.7 µM 0% | [12]; at 11.0 µM 5% | [12]; at 33.0 µM 4% | [12]; at 100.0 µM 9% | [13]; at 1.2 µM -10% | [13]; at 3.7 µM -5% | [13]; at 11.0 µM -3% | [13]; at 33.0 µM -3% | [13]; at 100.0 µM -4% | [14]; at 1.2 µM 41% | [14]; at 3.7 µM 32% | [14]; at 11.0 µM 42% | [14]; at 33.0 µM 42% | [14]; at 100.0 µM 38% | [15]; [17] 53% | [15]; at 50.0 µM 29.3%

COC(=O)C(=O)c1c(-c2ccc(Cl)c(Cl)c2)[nH]c2[nH]n(-c3ccccc3)c(=O)c2c1=O
inactive: [1]; at 1.2 µM -2% | [1]; at 3.7 µM -5% | [1]; at 11.0 µM 37% | [1]; at 33.0 µM 55% | [1]; at 100.0 µM 61% | [2]; at 1.2 µM -1% | [2]; at 3.7 µM -3% | [2]; at 11.0 µM 24% | [2]; at 33.0 µM 54% | [2]; at 100.0 µM 55% | [3]; at 1.2 µM 2% | [3]; at 3.7 µM 0% | [3]; at 11.0 µM 24% | [3]; at 33.0 µM 56% | [4]; at 1.2 µM -2% | [4]; at 3.7 µM -2% | [4]; at 11.0 µM 44% | [4]; at 33.0 µM 68% | [4]; at 100.0 µM 68% | [5]; at 1.2 µM 0% | [5]; at 3.7 µM 27% | [5]; [17] -5% | [5]; at 11.0 µM 22% | [5]; at 33.0 µM 40% | [5]; at 100.0 µM 65% | [6]; at 1.2 µM -2% | [6]; at 3.7 µM -7% | [6]; [17] -7% | [6]; at 11.0 µM 40% | [6]; at 33.0 µM 57% | [6]; [18] 9% | [6]; at 100.0 µM 63% | [7]; at 1.2 µM -1% | [7]; at 3.7 µM -1% | [7]; at 11.0 µM 46% | [7]; at 33.0 µM 62% | [7]; at 100.0 µM 61% | [8]; [17] -3% | [8]; at 50.0 µM 43% | [9]; at 1.2 µM -6% | [9]; at 3.7 µM -13% | [9]; at 11.0 µM 64% | [9]; at 33.0 µM 64% | [9]; at 100.0 µM 58% | [10]; [17] -11% | [11]; at 1.2 µM -3% | [11]; at 3.7 µM -2% | [11]; [17] -38% | [11]; at 11.0 µM 51% | [11]; at 33.0 µM 54% | [11]; at 100.0 µM 55%
active: [3]; at 100.0 µM 76% | [5]; [18] 85% | [5]; at 50.0 µM 93.1% | [6]; at 50.0 µM 82.8% | [8]; [18] 83% | [10]; [18] 81% | [10]; at 50.0 µM 87.5% | [11]; [18] 84% | [11]; at 50.0 µM 82.5%
